# ± gives the standard deviation of the averaged measurements.
# What was measured:
# [1] = test system: Escherichia coli Nissle 1917; test: area under OmniLog respiration curve over 48 h (OmniLog units x h); higher = more growth / nutrient utilisation; extreme values may be limits of the assay; conditions: incubation: 48 h, 37 °C
# [2] = test system: Escherichia coli Nissle 1917; test: DuctApe activity index of respiration/growth curve (0 no growth to 9 maximum) (index 0-9); higher = more growth / nutrient utilisation, active = 3 or more; extreme values may be limits of the assay; conditions: incubation: 48 h, 37 °C
# [3] = nutrient role: C-Source, alcohol
# [4] = nutrient role: C-Source, carboxylic acid
# [5] = nutrient role: C-Source, carbohydrate
# [6] = nutrient role: sole nitrogen source (pyruvate carbon)
# [7] = nutrient role: sole phosphorus source (pyruvate carbon)
# [8] = nutrient role: sole sulfur source (pyruvate carbon)
# [9] = nutrient role: C-Source, amino acid
# 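Wherever DuctApe activity index of respiration/growth curve (0 no growth to 9 maximum) is given: biolog PM4 phosphorus and sulfur plates, tetrazolium violet dye reduction read in the OmniLog every 15 min, kinetic curves scored by DuctApe, each plate run in triplicate.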
smiles,measurement,setting,value
NCCO [2-Aminoethanol],area under OmniLog respiration curve,[1]; [3],149 ± 200
same,DuctApe activity index,[2]; [3],0 (inactive)
O=C(CO)CO [Dihydroxyacetone],area under OmniLog respiration curve,[1]; [3],6280 ± 820
same,DuctApe activity index,[2]; [3],7 (active)
COC(=O)C(C)=O [Methylpyruvate],area under OmniLog respiration curve,"[1]; nutrient role: C-Source, ester",8530 ± 550
same,DuctApe activity index,"[2]; nutrient role: C-Source, ester",8.33 (active)
O=C(O)CC(O)C(=O)O (racemic) [DL-Malic acid],area under OmniLog respiration curve,[1]; [4],8150 ± 730
same,DuctApe activity index,[2]; [4],8 (active)
O=C[C@@H](O)[C@H](O[C@@H]1O[C@H](CO)[C@H](O)[C@H](O)[C@H]1O)[C@H](O)CO [3-O-b-D-Galactopyranosyl-D-Arabinose],area under OmniLog respiration curve,[1]; [5],8530 ± 550
same,DuctApe activity index,[2]; [5],8.33 (active)
CC(O)(CC(=O)O)C(=O)O (stereo not drawn) [Citramalic acid],area under OmniLog respiration curve,[1]; [4],4.72
same,DuctApe activity index,[2]; [4],0 (inactive)
Cc1c[nH]c(=O)[nH]c1=O [Thymine],area under OmniLog respiration curve,[1]; [6],67 ± 110
same,DuctApe activity index,[2]; [6],0 (inactive)
N[C@@H](COP(=O)(O)O)C(=O)O [O-Phospho-L-Serine],area under OmniLog respiration curve,[1]; [7],8970 ± 510
same,DuctApe activity index,[2]; [7],8.67 (active)
O=C(O)[C@H](O)[C@@H](O)C(=O)O [L-Tartaric acid],area under OmniLog respiration curve,[1]; [4],34 ± 28
same,DuctApe activity index,[2]; [4],0 (inactive)
O=P(O)(O)OC[C@H]1OC(O)(CO)[C@@H](O)[C@@H]1O (stereo partly drawn) [D-Fructose-6-Phosphate],area under OmniLog respiration curve,[1]; [5],9900 ± 640
same,DuctApe activity index,[2]; [5],9 (active)
Nc1ccn([C@@H]2O[C@H](COP(=O)(O)O)[C@@H](O)[C@H]2O)c(=O)n1 [Cytidine 5`-Monophosphate],area under OmniLog respiration curve,[1]; [7],8880 ± 960
same,DuctApe activity index,[2]; [7],8.67 (active)
N[C@@H](CS)C(=O)NCC(=O)O,area under OmniLog respiration curve,[1]; [8],6960 ± 77
same,DuctApe activity index,[2]; [8],7 (active)
C[C@H](O)C(=O)O [L-Lactic acid],area under OmniLog respiration curve,[1]; [4],7880 ± 510
same,DuctApe activity index,[2]; [4],8 (active)
OC[C@H]1O[C@@](CO)(O[C@H]2O[C@H](CO)[C@@H](O)[C@H](O)[C@H]2O)[C@@H](O[C@H]2O[C@H](CO)[C@@H](O)[C@H](O)[C@H]2O)[C@@H]1O [D-Melezitose],area under OmniLog respiration curve,[1]; [5],106 ± 150
same,DuctApe activity index,[2]; [5],1 (inactive)
OC[C@H]1OC(O)[C@H](O)[C@@H](O)[C@H]1O (stereo partly drawn) [D-Galactose],area under OmniLog respiration curve,[1]; [5],7350 ± 520
same,DuctApe activity index,[2]; [5],7.67 (active)
OC[C@@H](O)[C@@H](O)[C@H](O)[C@@H](O)CO [D-Sorbitol],area under OmniLog respiration curve,[1]; [5],8340 ± 910
same,DuctApe activity index,[2]; [5],8.33 (active)
OC[C@H]1O[C@H](OC[C@H]2OC(O)[C@H](O)[C@@H](O)[C@@H]2O)[C@H](O)[C@@H](O)[C@H]1O (stereo partly drawn) [D-Melibiose],area under OmniLog respiration curve,[1]; [5],7880 ± 1000
same,DuctApe activity index,[2]; [5],7.67 (active)
OC[C@@H](O)[C@H](O)[C@H](O)[C@@H](O)CO [Dulcitol],area under OmniLog respiration curve,[1]; [5],3230 ± 100
same,DuctApe activity index,[2]; [5],6 (active)
CSCC[C@H](N)C(=O)N[C@@H](C)C(=O)O,area under OmniLog respiration curve,[1]; [6],6410 ± 1200
same,DuctApe activity index,[2]; [6],7 (active)
O=CC(=O)O [Glyoxylic acid],area under OmniLog respiration curve,[1]; [4],5490 ± 480
same,DuctApe activity index,[2]; [4],7 (active)
O=S(O)(O)=S [Thiosulfate],area under OmniLog respiration curve,[1]; [8],6770 ± 170
same,DuctApe activity index,[2]; [8],7 (active)
Nc1ncnc2c1ncn2[C@@H]1O[C@H](CO)[C@@H](O)[C@H]1OP(=O)(O)O [Adenosine 2`-Monophosphate],area under OmniLog respiration curve,[1]; [7],9880 ± 610
same,DuctApe activity index,[2]; [7],9 (active)
NCC(=O)N[C@@H](CC(=O)O)C(=O)O,area under OmniLog respiration curve,[1]; [9],8800 ± 750
same,DuctApe activity index,[2]; [9],8.67 (active)
O=C(CO)[C@@H](O)[C@H](O)[C@H](O)CO[C@H]1O[C@H](CO)[C@@H](O)[C@H](O)[C@H]1O [Palatinose],area under OmniLog respiration curve,[1]; [5],174 ± 160
same,DuctApe activity index,[2]; [5],0 (inactive)
CC(O)C(N)=O (racemic) [DL-Lactamide],area under OmniLog respiration curve,[1]; [6],57 ± 91
same,DuctApe activity index,[2]; [6],0 (inactive)
NCCCC[C@@H](N)C(=O)O [D-Lysine],area under OmniLog respiration curve,[1]; [6],23.1 ± 23
same,DuctApe activity index,[2]; [6],0.667 (inactive)
NCCc1c[nH]cn1 [Histamine],area under OmniLog respiration curve,[1]; [6],5.03 ± 0.54
same,DuctApe activity index,[2]; [6],0 (inactive)
COC(=O)[C@@H](C)O [D-Lactic acid Methyl Ester],area under OmniLog respiration curve,"[1]; nutrient role: C-Source, ester",7990 ± 370
same,DuctApe activity index,"[2]; nutrient role: C-Source, ester",8 (active)
N[C@@H](Cc1ccc(OP(=O)(O)O)cc1)C(=O)O [O-Phospho-L-Tyrosine],area under OmniLog respiration curve,[1]; [7],8920 ± 320
same,DuctApe activity index,[2]; [7],8.67 (active)
CC[C@H](O)C(=O)O [a-Hydroxybutyric acid],area under OmniLog respiration curve,[1]; [4],2930 ± 240
same,DuctApe activity index,[2]; [4],4 (active)
O=C(O)c1ccc(O)cc1 [4-Hydroxybenzoic acid],area under OmniLog respiration curve,[1]; [4],4.72
same,DuctApe activity index,[2]; [4],0 (inactive)
O=S1(=O)CCCC1 [Tetramethylene Sulfone],area under OmniLog respiration curve,[1]; [8],615 ± 500
same,DuctApe activity index,[2]; [8],0 (inactive)
Nc1ccn([C@@H]2O[C@H](CO)[C@@H](O)[C@H]2OP(=O)(O)O)c(=O)n1 [Cytidine 2`-Monophosphate],area under OmniLog respiration curve,[1]; [7],9170 ± 640
same,DuctApe activity index,[2]; [7],8.67 (active)
O=C1O[C@H]([C@@H](O)CO)[C@@H](O)[C@@H]1O [L-Galactonic acid-g-Lactone],area under OmniLog respiration curve,[1]; [4],10200 ± 640
same,DuctApe activity index,[2]; [4],9 (active)
O=C(O)[C@H](O)[C@@H](O)[C@H](O)[C@H](O)CO [D-Gluconic acid],area under OmniLog respiration curve,[1]; [4],10300 ± 700
same,DuctApe activity index,[2]; [4],9 (active)
NCC(=O)N[C@@H](CCC(N)=O)C(=O)O,area under OmniLog respiration curve,[1]; [6],8900 ± 1400
same,DuctApe activity index,[2]; [6],8.67 (active)
OC[C@H]1O[C@@](CO)(O[C@H]2O[C@H](CO)[C@@H](O)[C@H](O)[C@H]2O)[C@@H](O)[C@@H]1O [Sucrose],area under OmniLog respiration curve,[1]; [5],634 ± 420
same,DuctApe activity index,[2]; [5],1.67 (inactive)
OC[C@H]1O[C@@H](n2cnc3c(O)nc(O)nc32)[C@H](O)[C@@H]1O [Xanthosine],area under OmniLog respiration curve,[1]; [6],2070 ± 1300
same,DuctApe activity index,[2]; [6],4 (active)
O=C(O)[C@@H](O)[C@H](O)C(=O)O [D-Tartaric acid],area under OmniLog respiration curve,[1]; [4],8.46 ± 6.5
same,DuctApe activity index,[2]; [4],0 (inactive)

# Reference: the supplement of paper PMC9801561
